For 40 compounds, Potency and activity change, negative = cytotoxicity results are on record in PubChem BioAssay (Tox21).

Inconclusive results are not listed. Entries that show only a call come without a potency. Active and inactive are the calls of the source. Calls come from the whole dose curve.
Potency is the fitted concentration of half-maximal effect.

The experiment can be described thus: qHTS assay to identify small molecule agonists of the progesterone receptor (PR) signaling pathway - cell viability counter screen (AID 1346799). Note: nearly all actives have a fitted effect of over 45% in size. The following applies: PR-UAS-bla HEK293T viability, CellTiter-Glo luminescence, 16 h; series mostly up to 92.4 µM. The source says: National Center for Advancing Translational Sciences [NCATS]
NIH Chemical Genomics Center [NCGC]
U.S. Environmental Protection Agency [EPA]
National Institutes of Environmental Health Sciences [NIEHS]
National Toxicology Program [NTP]
U.S. Food and Drug Administration [FDA]
Progesterone receptor (PR), a nuclear hormone receptor, plays an important role in development, metabolic homeostasis and reproduction. It is activated by the steroid hormone progesterone. Endocrine disrupting chemicals (EDCs) and their interactions with steroid hormone receptors like PR causes disruption of normal endocrine function. To identify the compounds that stimulate PR signaling, a PR-UAS-bla GripTite cell line i.e. PR-UAS-bla HEK293T (Invitrogen, Carlsbad, CA, USA) containing a beta-lactamase reporter gene under the control of an UAS response element was used to screen Tox21 10K compound library. The cytotoxicity of the Tox21 compound library against the PR-bla cell line was tested in parallel by measuring the cell viability using CellTiter-Glo assay in the same wells.
Tox21 Assay Protocol Summary:
PR-UAS-bla HEK293T cells were dispensed at 3,000 cells/5 uL of assay medium containing 2% charcoal stripped FBS per well into black wall/clear-bottom 1536-well plates using a Multidrop Combi (ThermoFisher Scientific, Waltham, MA) dispenser. After the assay plates were incubated at a 37C and 5% CO2 for 6 hr, 23 nL of compounds dissolved in DMSO, positive controls or DMSO only was transferred to the assay plate by a Pintool station (Kalypsys, San Diego, CA). The plates were incubated at 37C and 5% CO2 for 16 hr. Then 1 uL of LiveBLAzer B/G FRET substrate was added using a Flying Reagent Dispenser (FRD, Aurora Discovery, San Diego, CA), the plates were incubated at room temperature for 2 hours, and fluorescence intensity was measured by an Envision plate reader (PerkinElmer, Shelton, CT). For cell viability readout that measures cytotoxicity, 4 uL/well of CellTiter-Glo reagent was added into the assay plates using a FRD. After 30 min incubation at room temperature, the luminescence intensity in the plates was measured using a ViewLux (PerkinElmer) plate reader.
Turning to `O=S1(=O)CCCC1`, the Potency entry was “inactive”. On to `Cc1ccccc1C`, for which the Potency result is “inactive”. `COc1cc(C=O)ccc1OC(=O)C(C)C`: the Potency entry is “inactive”. Still for that read-out and setting: the entry for `COCCOCCOCCOC` is “inactive”. For `COc1ccc(NS(=O)(=O)c2ccc(N)cc2)nn1`, the Potency entry is “inactive”. With `Cc1cc(C)cc([N+](=O)[O-])c1`, the Potency result was “inactive”. Take `CN(C)CCOCCN(C)CCO`: the Potency result was “inactive”.

With `Nc1ccc(/C=C/c2ccc(N)cc2S(=O)(=O)O)c(S(=O)(=O)O)c1`, the activity change, negative = cytotoxicity was -4.84% [at 0.349 µM] (inactive).

Turning to `C[C@@H]1C[C@H]2[C@@H]3C[C@H](F)C4=CC(=O)C=C[C@]4(C)[C@@]3(F)[C@@H](O)C[C@]2(C)[C@@]1(O)C(=O)CO`, the Potency entry was “inactive”. For `CCCCCCCCCCCCCC(=O)OC`, the Potency entry was “inactive”.

With `Nc1ccc(S(=O)(=O)NC(=O)c2ccccc2)cc1`, the Potency entry was “inactive”.

For `CCCC(C)CC` (stereo not given), the Potency entry is “inactive”. Take `CC(=O)c1ccc2c(c1)CCCC2`: the Potency result is “inactive”. For the compound `C[C@H](CCC(=O)NCC(=O)O)[C@H]1CC[C@H]2[C@@H]3[C@H](O)C[C@@H]4C[C@H](O)CC[C@]4(C)[C@H]3C[C@H](O)[C@]12C`, the Potency result is “inactive”. For the compound `COc1ccc(/C=N/NC(=O)c2ccncc2)cc1OC`, the Potency entry was “inactive”.

Consider `CC(C)CCCCCCOC(=O)C1CCCCC1C(=O)OCCCCCCC(C)C` (stereo not given), for which the Potency result is “inactive”.

On to `CC(C)(C)NCCO`, for which the Potency was 48.6 µM (active). On to `CC(=O)N(CC(O)CO)c1c(I)c(C(=O)NCC(O)CO)c(I)c(C(=O)NCC(O)CO)c1I` (stereo not given), for which the Potency result is “inactive”. As to `CCNC(=O)NCCCOc1cccc(CN2CCCCC2)c1`, the Potency result is “inactive”.

As to `O=S(=O)(O)SSS(=O)(=O)O`, the Potency entry is “inactive”. As to `C=CCCCCCCCCCCC`, the activity change, negative = cytotoxicity is -1.19% [at 8.39 µM] (inactive). In the case of `Cc1nc2n(c(=O)c1CCN1CCC(C(=O)c3ccc(F)cc3)CC1)CCS2`, the Potency result is “inactive”.

On to `CC(=O)N1CCN(c2ccc(O)cc2)CC1`, for which the Potency entry is “inactive”. In the case of `NC(Cc1c[nH]c2ccccc12)C(=O)O` (stereo not given), the Potency result was “inactive”.

With `C=C(C)C(=O)OC1CC(C)CC(C)(C)C1` (stereo not given), the Potency result was “inactive”. On to `Cc1cccc(Nc2ccncc2S(=O)(=O)NC(=O)NC(C)C)c1`, for which the Potency entry was “inactive”.

For `NC(=O)C1(N2CCCCC2)CCN(CCCC(=O)c2ccc(F)cc2)CC1`, the Potency result was “inactive”.

In the case of `C[N+](C)(C)CC(O)CCl` (stereo not given), the Potency entry is “inactive”. For the compound `O=C1NC2NC(=O)NC2N1` (stereo not given), the Potency result is “inactive”. For the compound `O=CN1CCOCC1`, the Potency result is “inactive”. Same read-out and setting: the entry for `Cc1cccc(C(=O)O)c1[N+](=O)[O-]` is “inactive”; for `CC1=NN(c2ccc(S(=O)(=O)O)cc2)C(=O)C1N=Nc1ccccc1` (stereo not given) it is “inactive”.

As to `NS(=O)(=O)c1ccccc1OC(F)(F)F`, the Potency entry is “inactive”. Regarding `CC(=O)c1ccc(OCC(=O)N2CCCCC2)cc1`, the Potency entry is “inactive”. Same read-out and setting: the entry for `CCN(CCC#N)c1ccccc1` is “inactive”; for `O=P(O)(O)OCC(O)CO` (stereo not given) it is “inactive”.

Regarding `OC[C@@H](O)[C@H](O)[C@@H](O)[C@@H](O)CO`, the Potency entry was “inactive”. Consider `O=C(/C=C/c1ccccc1)NCCO`, for which the Potency entry was “inactive”. In the case of `CCCCCCCC[Si](OCC)(OCC)OCC`, the Potency result was “inactive”. As to `CC(=O)OC[C@H]1O[C@@H](OC(C)=O)[C@H](OC(C)=O)[C@@H]1OC(C)=O`, the Potency entry is “inactive”.
